# PMC5540273 (PLoS ONE, 2017)
# Columns and labels:
# Settings in all cases: concentration: 1 μM, replicates: in singlicate; n = 1
# [1] = system: TESK1
# [2] = system: TGFBR1
# [3] = system: TGFBR2
# [4] = system: TIE1
# [5] = system: T1, TIE2
# T1 construct: gene TEK
# [6] = system: TLK1
# [7] = system: TLK2
# [8] = system: TNIK
# [9] = system: TNK1
# [10] = system: TNK2
# [11] = system: TNNI3K
# [12] = system: T2, TRKA
# T2 construct: gene NTRK1
# [13] = system: TRKB
# [14] = system: T3, TRKC
# T3 construct: gene NTRK3
# [15] = system: TRPM6
# [16] = system: TSSK1B
# [17] = system: TSSK3
# [18] = system: TTK
# [19] = system: TXK
# [20] = system: TYK2(JH1domain-catalytic)
# 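Note: KINOMEscan kinase panel screen.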
Compound,%Inh [1],%Inh [2],%Inh [3],%Inh [4],%Inh [5],%Inh [6],%Inh [7],%Inh [8],%Inh [9],%Inh [10],%Inh [11],%Inh [12],%Inh [13],%Inh [14],%Inh [15],%Inh [16],%Inh [17],%Inh [18],%Inh [19],%Inh [20]
O=C(Nc1cccc(-c2nn3ncccc3c2-c2ccnc(Nc3ccccc3)n2)c1)c1c(F)cccc1F [GSK198271],24%,0%,0%,45%,25%,22%,0%,32%,97.4%,51%,36%,0%,0%,0%,55%,0%,18%,7%,84%,7%
Nc1n[nH]c2cnc(-c3ccccc3)cc12 [SB-642124],22%,27%,58%,100%,0%,25%,0%,39%,0%,38%,0%,0%,28%,20%,9%,30%,12%,0%,3%,79%
COC(=O)Nc1nc2ccc(Oc3ccc(NC(=O)Nc4cc(C(F)(F)F)ccc4F)cc3)cc2n1C.Cl [GW692089],0%,7%,0%,97%,97.3%,0%,33%,10%,0%,0%,72%,100%,84%,96.5%,0%,0%,0%,17%,0%,26%
Cn1cc(-c2ccc3c(c2)CCN3C(=O)Cc2cccc(F)c2)c2c(N)ncnc21 [GSK2603358],39%,0%,0%,89%,48%,0%,0%,0%,0%,3%,0%,34%,55%,50%,0%,5%,11%,67%,25%,22%
Cl.c1ccc(-c2ccc3c(Nc4ccc5[nH]ncc5c4)ccnc3c2)nc1 [GW440137],63%,31%,50%,1%,0%,15%,5%,18%,2%,8%,0%,0%,16%,17%,25%,12%,7%,3%,74%,14%
CC(=O)N1CCN(c2ccc(Nc3nccc(-c4sc(C(C)C)nc4-c4cccc(NS(=O)(=O)c5cccc(Cl)c5)c4)n3)cn2)CC1 [GSK1660437],66%,76%,79%,76%,96.8%,0%,0%,10%,95.6%,28%,22%,45%,0%,0%,41%,10%,4%,56%,20%,29%
Cl.Cl.NCC(NCc1ccc(-c2ccnc3[nH]ccc23)s1)c1ccccc1 (centres unmarked) [GSK1321565],18%,15%,0%,9%,0%,0%,0%,0%,0%,0%,0%,98.5%,72%,70%,0%,38%,16%,0%,25%,80%
O=c1[nH]cc(-c2ccc(N3CCOCC3)cc2)c2sc(-c3cn[nH]c3)cc12 [GSK2276055],55%,0%,0%,0%,0%,25%,19%,10%,0%,0%,0%,0%,0%,0%,0%,18%,13%,22%,76%,23%
Cc1ccc(C)c(NC(=O)NC2CCN(c3ccnc(Nc4ccc(F)cc4)n3)C2)c1 (centres unmarked) [GSK1379720],28%,12%,0%,0%,0%,0%,0%,0%,0%,21%,4%,0%,51%,65%,14%,0%,15%,13%,16%,36%
O=C(Nc1n[nH]c2nc(-c3ccc(O)cc3)ccc12)C1CC1 [SB-710363],0%,0%,0%,0%,11%,18%,0%,95.1%,0%,0%,0%,26%,0%,41%,0%,0%,37%,0%,0%,9%
COc1cc(Nc2nccc(-c3c(-c4cccc(NC(=O)c5c(F)cccc5F)c4)nn4ncccc34)n2)cc(OC)c1OC [GSK327238],51%,1%,11%,90.6%,96.9%,42%,12%,80%,100%,69%,55%,48%,0%,0%,54%,11%,19%,10%,93.6%,88%
C[C@@H]1CC[C@@H](C(=O)Nc2ccccc2)CN1c1cc(-c2ccc3c(N)n[nH]c3c2)nc(N)n1 [GSK2286062],29%,0%,0%,0%,22%,0%,4%,0%,0%,0%,0%,12%,0%,13%,0%,0%,0%,9%,0%,15%
O=C(Nc1cccc(Oc2ccc3nc(NC(=O)C4CC4)cn3n2)c1)c1ccccc1C(F)(F)F,17%,9%,0%,16%,14%,0%,3%,9%,55%,4%,4%,0%,0%,0%,0%,7%,0%,26%,17%,5%
CCn1c(-c2nonc2N)nc2c(C#CC(C)(C)O)ncc(OCCCCN)c21.O=C(O)C(F)(F)F.O=C(O)C(F)(F)F [GSK507274],57%,0%,0%,5%,44%,0%,0%,0%,0%,11%,9%,0%,19%,1%,0%,80%,99.5%,21%,49%,33%
CN1CCN(Cc2cccc(-c3ccc4c(Nc5ccc(Oc6ccccc6)cc5)ccnc4c3)c2)CC1 [GW578342],2%,0%,0%,10%,0%,78%,0%,98.8%,70%,7%,6%,43%,0%,19%,39%,0%,6%,0%,5%,8%
O=C(Nc1ccccc1F)NC1CCN(c2ccnc(Nc3ccc(F)cc3)n2)CC1 [GSK1379800],17%,36%,0%,6%,7%,0%,0%,0%,0%,15%,0%,0%,0%,6%,0%,1%,22%,0%,46%,28%
COc1cc(Nc2ncc3c(C)nc(-c4cc5ccccc5[nH]4)n3n2)cc(OC)c1OC [GW869516],1%,14%,0%,46%,32%,0%,0%,47%,49%,17%,33%,4%,0%,0%,0%,6%,0%,36%,10%,0%
COc1cc2c(cc1OCCN1CCNCC1)ncc1c3ccc(C#N)cc3[nH]c21,2%,20%,0%,1%,5%,25%,0%,76%,4%,0%,0%,99.8%,94.1%,77%,100%,22%,15%,0%,11%,50%
Cc1cccc(Nc2nc(N[C@H]3CCNC3)ncc2C(N)=O)c1.Cl [GSK2197149],23%,0%,0%,0%,0%,20%,0%,78%,47%,6%,0%,93.3%,0%,18%,34%,13%,29%,29%,15%,46%

Compound,%Inh [1],%Inh [2],%Inh [3],%Inh [4],%Inh [5],%Inh [6],%Inh [7],%Inh [8],%Inh [9],%Inh [10],%Inh [11],%Inh [12],%Inh [13],%Inh [14],%Inh [15],%Inh [16],%Inh [17],%Inh [18],%Inh [19],%Inh [20]
O=C(NC1CCN(c2ccnc(Nc3ccc(F)cc3)n2)C1)c1cc2ccccc2s1 (centres unmarked) [GSK1379716],31%,39%,0%,24%,0%,7%,0%,1%,0%,21%,4%,10%,0%,8%,22%,5%,19%,17%,8%,2%
FC(F)(F)c1ccc(/C=C/c2cncnc2Nc2ccc3[nH]c(Cc4ccccc4)nc3c2)cc1 [GW709199],2%,28%,0%,0%,15%,0%,0%,0%,0%,0%,0%,0%,8%,0%,0%,0%,0%,0%,0%,41%
CN(C)S(=O)(=O)c1cc(-c2ccc3nccc(-c4cccc(S(N)(=O)=O)c4)c3c2)cnc1N [GSK1669921],0%,0%,0%,26%,0%,0%,0%,13%,42%,9%,8%,87%,0%,48%,4%,3%,18%,47%,26%,13%
COc1cccc(C(=O)Nc2cccc(Oc3ccc4nc(NC(=O)C5CC5)cn4n3)c2)c1,0%,0%,40%,84%,67%,4%,0%,54%,48%,5%,87%,0%,0%,0%,17%,6%,0%,13%,37%,0%
Cl.Cl.NCC(C(=O)Nc1cc(Br)c(-c2ccnc3[nH]ccc23)s1)c1ccccc1 (centres unmarked) [GSK1269851],0%,0%,0%,51%,6%,0%,0%,11%,6%,12%,12%,19%,28%,31%,7%,21%,4%,0%,0%,22%
Cc1cccc(NC(=O)Nc2ccc(Oc3ncnc4ccn(C)c34)cc2)c1,0%,0%,0%,59%,2%,0%,0%,8%,0%,5%,0%,20%,35%,57%,0%,19%,0%,0%,0%,0%
Nc1ncc(-c2ccc3nccc(-c4ccncc4)c3c2)cc1S(=O)(=O)N1CCOCC1 [GSK1627798],2%,0%,5%,3%,0%,0%,0%,0%,0%,11%,0%,90.2%,90.7%,74%,0%,0%,0%,8%,0%,0%
c1ccc(-c2cnc3nccnn23)cc1 [AH20685],0%,0%,0%,0%,0%,0%,0%,0%,9%,0%,0%,0%,17%,0%,29%,0%,9%,0%,0%,0%
COCCOCCOc1cc2ncc3c4ccc(C#N)cc4[nH]c3c2cc1OC,18%,0%,0%,0%,0%,0%,0%,87%,0%,9%,9%,98%,90%,78%,0%,0%,0%,26%,4%,0%
CCn1c(-c2nonc2N)nc2c(C#CC(C)(C)O)nc(OC[C@H](N)c3ccccc3)cc21 [GSK943949],0%,9%,0%,0%,0%,2%,0%,4%,0%,8%,0%,18%,0%,18%,0%,49%,82%,15%,8%,19%
COc1cccc(-c2ccc3c(NC(=O)C4CC4)n[nH]c3n2)c1 [SB-710903],36%,27%,0%,0%,0%,3%,0%,82%,0%,9%,5%,0%,66%,58%,0%,0%,3%,0%,0%,52%
COc1ccc(Nc2nccc(NCCNC(=O)c3cc4ccccc4s3)n2)cc1 [GSK1379896],0%,0%,0%,0%,0%,0%,0%,0%,0%,4%,13%,18%,0%,0%,34%,0%,20%,0%,0%,25%
CCc1ccc(-c2ccc3c(c2)-c2c(cnn2C)S(=O)(=O)N3C)cc1,3%,0%,2%,33%,0%,0%,0%,8%,0%,0%,0%,0%,0%,0%,1%,5%,0%,0%,0%,0%
COc1cccc(C2=C(Nc3ccc(Cl)c(C(=O)O)c3)C(=O)NC2=O)c1 [SB-390769],20%,0%,6%,25%,17%,5%,0%,0%,0%,17%,13%,0%,48%,34%,0%,30%,16%,0%,3%,100%
Cc1ccc(S(=O)(=O)Nc2ccc(Nc3nccc(Nc4cccc5[nH]ncc45)n3)cc2)cc1 [GSK581271],13%,20%,91.2%,9%,0%,0%,0%,0%,0%,27%,7%,0%,33%,24%,11%,4%,11%,0%,77%,42%
Cc1ccc(F)c(C(=O)Nc2cccc(-c3nn4ccccc4c3-c3ccnc(Nc4cccc(F)c4)n3)c2)c1F [GSK361061],28%,43%,21%,55%,27%,8%,0%,29%,88%,43%,37%,33%,0%,0%,36%,10%,19%,39%,52%,0%
CN1CCN(CCCNc2nccc(-c3c(-c4ccc(F)cc4)nn4cc(C(F)(F)F)ccc34)n2)CC1 [GW621581],10%,72%,44%,16%,9%,2%,0%,24%,0%,0%,0%,0%,11%,5%,1%,0%,0%,0%,14%,28%
Fc1ccc(-c2ncn(C3CCNCC3)c2-c2ccnc(Oc3ccc(-c4ccccc4)cc3)n2)cc1 [SB-245391],19%,59%,16%,46%,31%,3%,35%,11%,10%,0%,42%,13%,0%,19%,19%,0%,15%,22%,8%,32%
